# Measurements: PubChem BioAssay
# A number with no mark means an inactive call. How the calls were made is not given here.
# Target: Pantothenate synthetase (Mycobacterium tuberculosis (strain ATCC 25618 / H37Rv)) (UniProt P9WIL5)
# Test: Coupled enzyme confirmation of inhibitors against recombinant Mtb PanC (AID 375);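 further: 0% = full reaction with vehicle and 100% = no enzyme background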
# Settings: coupled enzyme assay; at 10 µM, stronger effect = higher value
# Pantothenate synthetase (Mycobacterium tuberculosis (strain ATCC 25618 / H37Rv)), sequence (P9WIL5 whole entry, looked up): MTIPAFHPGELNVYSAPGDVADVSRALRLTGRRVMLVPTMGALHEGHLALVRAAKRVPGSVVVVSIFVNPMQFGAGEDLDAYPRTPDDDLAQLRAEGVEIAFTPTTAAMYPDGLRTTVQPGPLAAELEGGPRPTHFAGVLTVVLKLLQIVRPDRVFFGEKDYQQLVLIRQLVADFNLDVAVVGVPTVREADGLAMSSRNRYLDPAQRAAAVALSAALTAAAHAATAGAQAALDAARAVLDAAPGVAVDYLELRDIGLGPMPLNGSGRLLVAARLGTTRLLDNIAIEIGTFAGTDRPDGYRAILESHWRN
row,Structure (SMILES),inhibition
1,CC(C)Cc1nnc(NS(=O)(=O)c2ccc(Cl)cc2)s1,0%
2,CCOc1ccc2[nH]c(=O)c(CN(Cc3nnnn3CCc3ccccc3)CC3CCCO3)cc2c1 (stereo not given),0%
3,c1nc(NCC2(N3CCOCC3)CCCCC2)c2ccsc2n1,0%
4,CCOC(=O)Cc1nnc(NC(=O)c2ncn[nH]2)s1,0%
5,CCC(=O)N/C(N)=N/c1nc(C)c2cc(OC)ccc2n1,0%
6,CCOC(=O)N1CCN(C(=O)Cn2ncn3nc(-c4cccs4)cc3c2=O)CC1,0%
7,Cc1cc(C(F)F)n2nc(C(=O)Nc3ccc(S(=O)(=O)N4CCCCCC4)cc3)nc2n1,1%
8,C=COCCNC(=O)Nc1ccc(Cl)c(Cl)c1,0%
9,CN1CCN(c2nc(-c3ccncc3)nc3ccccc23)CC1,0%
10,O=S(=O)(NC1CCCC1)c1ccccc1Cl,0%
11,Cc1ccc(O)c(NC(=O)COc2cc(C)ccc2C)c1,0%
12,Fc1ccc(-c2nnc(CN3CCN(c4ncc(C(F)(F)F)cc4Cl)CC3)o2)cc1,0%
13,CCOC(=O)C(NC(=O)OC(C)C)(Nc1nccs1)C(F)(F)F (stereo not given),2%
14,COc1ccc(Cc2nc(-c3ccc(NC(=O)c4cccnc4)cc3)no2)cc1,0%
15,CCOC(=O)c1ccc(NC(=O)CCc2c(C)nc3ncnn3c2C)cc1,1%
16,Cc1ccccc1OCCN1C(=O)NC2(CCc3ccccc32)C1=O (stereo not given),8%
17,CCCOc1ccc(/C(O)=C2/C(=O)C(=O)N(CCCOC)C2c2ccncc2)cc1 (stereo not given),4%
18,CC1(C)CC(=O)C(C=Nc2ccncc2)=C(O)C1,0%
19,CCCc1ccc(S(=O)(=O)NCCc2ccncc2)cc1,0%
20,CCN(CC)C(=O)CSc1nnc([C@@H](N)Cc2ccccc2)o1,0%

row,Structure (SMILES),inhibition
1,CC(C)CN(CC(C)C)c1nc(N)c(C#N)c(CC#N)c1C#N,0%
2,CCN1CCN(C(=O)c2cc3c(=O)n(C)c4ccccc4c3n2C)CC1,0%
3,CCOC(=O)c1sc2nc3c(cc2c1N)COC(C)(C)C3,12%
4,O=C(CN(c1ccc(F)cc1)S(=O)(=O)c1ccc2c(c1)OCCO2)Nc1ccc2c(c1)OCO2,3%
5,O=C1C2CC=C(Cl)CC2C(=O)N1c1ncn[nH]1 (stereo not given),0%
6,COC(=O)Nc1sc2c(c1C(=O)N1CCOCC1)CCC(C)C2 (stereo not given),0%
7,O=P(O)(O)C(O)C(F)(F)C(F)(F)C(F)(F)C(F)F (stereo not given),0%
8,CCSc1cc(C2C(C(=O)OC)=C(C)NC3=C2C(=O)CCC3)c(C)o1 (stereo not given),0%
9,COc1ccc(Cn2c(C)nc3c(c2=O)c2nc4ccccc4nc2n3Cc2ccco2)cc1,9%
10,O=C(CSc1nnnn1-c1ccccc1)c1cc2ccccc2oc1=O,0%
11,Cc1cc2oc(C(=O)NC3CCS(=O)(=O)C3)c(C)c2cc1C (stereo not given),0%
12,COc1ccccc1-n1cnc2cc(NS(=O)(=O)c3ccccc3)ccc21,0%
13,FC(F)(F)c1nnc2ccc(NCn3nnc4ccccc43)nn12,3%
14,COc1ccc(OC)c(C2=Nn3c(nnc3C3CCCCC3)SC2)c1,0%
15,CC(=O)N1C(=O)C2(C(C#N)=C(N)Oc3cc(C)oc(=O)c32)c2ccccc21 (stereo not given),0%
16,CCCC(=O)Nc1cccc(NC(=O)CN2CCN(c3ccccc3OC)CC2)c1,0%
17,O=C(c1ccc(Cl)cc1)N1CCCOC1,4%
18,CCOC(=O)c1sc2cccc(F)c2c1N,13%
19,CCOc1ccc(-c2nnc(N(CC)C(=O)C3CCC3)s2)cc1,11%
20,CCOC(=O)C1=C(C)OC(N)=C(C#N)C1c1ccoc1 (stereo not given),0%
